The nature of test [1]: NCI Yeast Anticancer Drug Screen. Data for the rad50 strain (AID 155).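 Note: 0% = growth of vehicle-only cultures of the same strain.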 The following applies: S. cerevisiae rad50 strain growth inhibition, stronger effect = higher value. In a few lines: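 Cells are treated with compound, grown, and their growth is then scored against vehicle-only cultures of the same repair-deficient yeast strain.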
Test [2] can be described thus: NCI Yeast Anticancer Drug Screen. Data for the mec2-1 strain (AID 157). Particulars: S. cerevisiae mec2-1 strain, stronger effect = higher value. In a few lines:
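Yeast mec2-1 mutant treated with compound. Readout: growth inhibition vs vehicle controls.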

A short description of test [3]: NCI Yeast Anticancer Drug Screen. Data for the sgs1 mgt1 strain (AID 161).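 Note: 0% = growth of cultures given vehicle only.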 The following applies: S. cerevisiae sgs1 mgt1 strain, stronger effect = higher value. In a few lines:
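Test agents were incubated with a DNA-repair-mutant yeast strain. Growth was then read and compared against vehicle-treated controls.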

Test [4] can be described thus: NCI Yeast Anticancer Drug Screen. Data for the cln2 rad14 strain (AID 165).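 Note: 0% = growth equal to vehicle treated cultures.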 The following applies: S. cerevisiae cln2 rad14 strain, stronger effect = higher value. In a few lines: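 cln2 rad14 yeast strain; compound exposure; growth inhibition read vs vehicle controls.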
Test [5] can be described thus: NCI Yeast Anticancer Drug Screen. Data for the bub3 strain (AID 167). The following applies: S. cerevisiae bub3 mutant strain, stronger effect = higher value. In a few lines:
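Part of a panel of yeast mutants defective in DNA damage repair or cell cycle regulation. Each strain is grown with compound, and inhibition is calculated relative to solvent-treated cultures.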

The nature of test [6]: NCI Yeast Anticancer Drug Screen. Data for the mlh1 rad18 strain (AID 175). Particulars: S. cerevisiae mlh1 rad18 strain growth inhibition, stronger effect = higher value. In a few lines: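 Yeast w/ defined DNA-repair lesions; compound exposure; growth vs vehicle controls → % inhibition.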
Setting [7] is: at 5.0 µM (retest, dose inferred, filed as 0.5).
Setting [8] is: at 50.0 µM (retest, dose inferred, filed as 5.0).

Data on 9 compounds can be found in PubChem BioAssay (NCI).

Compounds without any hit were thinned out: in the full panel of roughly 79,000, 15% have a hit. Unmarked numbers belong to inactive results. Calls of active or inactive are those of the source. Cut-off read from the data, not from the text of the source: active = growth inhibition above about 70%; inactive = the rest.

Consider `CC(c1ccccc1)C(C(=O)O)(c1ccccc1)c1ccccc1` (configuration not stated), for which the growth inhibition in test [1] (setting [7]) is 80% (active); in test [1] (setting [8]), 4%; in test [1] (at 50.0 µM) it was 99.4% (active); in test [2] (setting [7]) it was 76% (active); in test [2] (setting [8]) it was 7%; in test [2] (at 50.0 µM) it was 99.3% (active). The growth inhibition was 61% in test [3] (setting [7]); 26% in test [3] (setting [8]); 99.7% (active) in test [3] (at 50.0 µM); 81% (active) in test [4] (setting [7]); 12% in test [4] (setting [8]); 99.3% (active) in test [4] (at 50.0 µM). Besides, the growth inhibition was 76% (active) in test [5] (setting [7]); -3% in test [5] (setting [8]); 99.5% (active) in test [5] (at 50.0 µM); 84% (active) in test [6] (setting [7]); 8% in test [6] (setting [8]); 99.3% (active) in test [6] (at 50.0 µM).

For the compound `CCC(CC)N(CCNc1cc(OC)cc2cccnc12)CC(C)C`, the growth inhibition in test [1] (setting [7]) is 7%; in test [1] (setting [8]), 7%; in test [1] (at 50.0 µM) it was 60.8%; in test [2] (setting [7]), 1%; in test [2] (setting [8]) it was 0%; in test [2] (at 50.0 µM) it was 26%. The growth inhibition in test [3] (setting [7]) is 4%; in test [3] (setting [8]), 12%; in test [3] (at 50.0 µM), 53.6%; in test [4] (setting [7]), 9%; in test [4] (setting [8]), -6%; in test [4] (at 50.0 µM), 49.5%. In addition, the growth inhibition in test [5] (setting [7]) was 4%; in test [5] (setting [8]), 11%; in test [5] (at 50.0 µM), 57%; in test [6] (setting [7]), 4%; in test [6] (setting [8]) it was 10%; in test [6] (at 50.0 µM), 67.8%.

As for `O=C1CCC(Cc2ccc(Br)cc2)C(=O)N1` (configuration not stated), the growth inhibition in test [1] (setting [7]) is -4%; in test [1] (setting [8]), 7%; in test [1] (at 50.0 µM), -11.7%; in test [2] (setting [7]), -4%; in test [2] (setting [8]), 1%; in test [2] (at 50.0 µM) it was 7.2%. For the same compound, the growth inhibition in test [3] (setting [7]) was 19%; in test [3] (setting [8]) it was 96% (active); in test [3] (at 50.0 µM), 93.7% (active); in test [4] (setting [7]), -3%; in test [4] (setting [8]) it was 3%; in test [4] (at 50.0 µM), -77.2%. In addition, the growth inhibition in test [5] (setting [7]) was -6%; in test [5] (setting [8]) it was -1%; in test [5] (at 50.0 µM), -54%; in test [6] (setting [7]), -6%; in test [6] (setting [8]) it was 5%; in test [6] (at 50.0 µM) it was -2.1%.

Consider `COC(=O)/N=C/CCC(O)NC(=O)OC` (configuration not stated), for which the growth inhibition in test [1] (setting [7]) is 1%; in test [1] (setting [8]), 1%; in test [1] (at 50.0 µM) it was 40.3%; in test [2] (setting [7]) it was -20%; in test [2] (setting [8]), 2%; in test [2] (at 50.0 µM) it was 1.85%. Also, the growth inhibition in test [3] (setting [7]) is 2%; in test [3] (setting [8]) it was -2%; in test [3] (at 50.0 µM), -3.15%; in test [4] (setting [7]), -1%; in test [4] (setting [8]), 3%; in test [4] (at 50.0 µM) it was 46.5%. In addition, the growth inhibition in test [5] (setting [7]) was -2%; in test [5] (setting [8]), -3%; in test [5] (at 50.0 µM), -18.8%; in test [6] (setting [7]) it was -9%; in test [6] (setting [8]), 4%; in test [6] (at 50.0 µM), 11.7%.

On to `O=C(Cc1csc2[n+]1C(=O)/C(=C/c1cccc([N+](=O)[O-])c1)S2)Nc1ccccc1`, for which the growth inhibition in test [1] (setting [7]) is -5%; in test [1] (setting [8]), -3%; in test [1] (at 50.0 µM), 41.3%; in test [2] (setting [7]) it was -16%; in test [2] (setting [8]), -5%; in test [2] (at 50.0 µM), 44.2%. For the same compound, the growth inhibition was -8% in test [3] (setting [7]); 11% in test [3] (setting [8]); 24% in test [3] (at 50.0 µM); -24% in test [4] (setting [7]); -17% in test [4] (setting [8]); 37.5% in test [4] (at 50.0 µM). The growth inhibition in test [5] (setting [7]) is -5%; in test [5] (setting [8]), 17%; in test [5] (at 50.0 µM) it was 10.8%; in test [6] (setting [7]), -3%; in test [6] (setting [8]) it was -9%; in test [6] (at 50.0 µM), 33.9%.

On to `Cc1cc(NC(=S)SCc2ccc(Cl)cc2)ccc1F`, for which the growth inhibition is 5% in test [1] (setting [7]); 66% in test [1] (setting [8]); 97.5% (active) in test [1] (at 50.0 µM); 1% in test [2] (setting [7]); 70% (active) in test [2] (setting [8]); 96% (active) in test [2] (at 50.0 µM). For the same compound, the growth inhibition was 2% in test [3] (setting [7]); 95% (active) in test [3] (setting [8]); 97.8% (active) in test [3] (at 50.0 µM); -7% in test [4] (setting [7]); 99% (active) in test [4] (setting [8]); 88% (active) in test [4] (at 50.0 µM). Moreover, the growth inhibition in test [5] (setting [7]) is 19%; in test [5] (setting [8]), 97% (active); in test [5] (at 50.0 µM), 98.5% (active); in test [6] (setting [7]) it was 2%; in test [6] (setting [8]), 89% (active); in test [6] (at 50.0 µM), 96.4% (active).

On to `Nc1ncnc2c1c(-c1ccc(Cl)cc1)cn2-c1ccccc1`, for which the growth inhibition in test [1] (setting [7]) was 21%; in test [1] (setting [8]) it was 62%; in test [1] (at 50.0 µM), 51.2%; in test [2] (setting [7]), 11%; in test [2] (setting [8]), 52%; in test [2] (at 50.0 µM) it was 30.1%. In addition, the growth inhibition in test [3] (setting [7]) is 42%; in test [3] (setting [8]), 82% (active); in test [3] (at 50.0 µM), 85.2% (active); in test [4] (setting [7]), 2%; in test [4] (setting [8]), 35%; in test [4] (at 50.0 µM), 45%. The growth inhibition in test [5] (setting [7]) is 13%; in test [5] (setting [8]), 65%; in test [5] (at 50.0 µM), 48.7%; in test [6] (setting [7]) it was 13%; in test [6] (setting [8]), 76% (active); in test [6] (at 50.0 µM), 26.7%.

Consider `COc1ccccc1C(=O)N(Cc1ccccc1)c1ccc(Cl)c(C(=O)OC(C)C)c1`, for which the growth inhibition in test [1] (setting [7]) was 28%; in test [1] (setting [8]) it was 59%; in test [1] (at 50.0 µM), 15.3%; in test [2] (setting [7]), -7%; in test [2] (setting [8]), 14%; in test [2] (at 50.0 µM) it was 1.25%. In addition, the growth inhibition in test [3] (setting [7]) was 1%; in test [3] (setting [8]), 33%; in test [3] (at 50.0 µM), -33.3%; in test [4] (setting [7]), -6%; in test [4] (setting [8]), 14%; in test [4] (at 50.0 µM), 10.5%. Moreover, the growth inhibition in test [5] (setting [7]) is -55%; in test [5] (setting [8]), 15%; in test [5] (at 50.0 µM) it was -8.1%; in test [6] (setting [7]) it was 3%; in test [6] (setting [8]), 31%; in test [6] (at 50.0 µM), 19.1%.

As to `C/C(=N\NC(=S)N(C)C)c1cccc(C)n1`, the growth inhibition in test [1] (setting [7]) was 76% (active); in test [1] (setting [8]) it was 98% (active); in test [1] (at 50.0 µM), 99.2% (active); in test [2] (setting [7]) it was 84% (active); in test [2] (setting [8]), 99% (active); in test [2] (at 50.0 µM), 99.3% (active). In addition, the growth inhibition in test [3] (setting [7]) is 84% (active); in test [3] (setting [8]), 99% (active); in test [3] (at 50.0 µM), 99.2% (active); in test [4] (setting [7]), 89% (active); in test [4] (setting [8]), 99% (active); in test [4] (at 50.0 µM) it was 99% (active). Also, the growth inhibition in test [5] (setting [7]) was 70% (active); in test [5] (setting [8]), 98% (active); in test [5] (at 50.0 µM), 99.3% (active); in test [6] (setting [7]), 95% (active); in test [6] (setting [8]) it was 98% (active); in test [6] (at 50.0 µM), 99.3% (active).
